{"source": "the supplement of paper PMC10338343", "note": "± gives the standard deviation.", "data": [{"test_system": "MILI (PIWIL2) piRISC loaded with L1MC piRNA (26 nt)", "experiment": "pre-steady-state target cleavage rate (min^-1); guide: L1MC piRNA 5'p-UAACUAAAUACUAUGCAAGCUGUAGG; higher = faster piRNA-guided slicing of the target", "details": "auxiliary factor: 500 nM mouse GTSF1", "protocol": "(§1)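 Cleave-'n-Seq: a library of target RNAs (target site embedded in constant flanks, ACAGCATTCCGCGTTAGTGATATCCG... 5' flank; DNA-blocked outside the site) at 0.1 nM was incubated with 1 nM active mouse MILI or MIWI piRISC (synthetic 5'-monophosphorylated piRNA guide) with or without 500 nM mouse GTSF1 at 33 °C for 1 min to 16 h. Uncleaved targets were sequenced and normalised to non-target controls, and the pooled three trials were fitted to a burst-and-steady-state model to give the pre-steady-state cleavage rate (min^-1; k3 is constrained to at most 1e-4). Sequence is the target site only; target names encode pairing extent (gX:gY) and contiguous / 1-mismatch / 2-mismatch / bulge geometry. Fits with R² ≤ 0 are excluded.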", "values": [{"sequence": "UCCUGGAUGUCCUUGCAUCGUAUUUAGUUA", "pre-steady-state target cleavage rate": "0.0423 ± 0.015"}, {"sequence": "UCCUGCUACAGUUUGCAUAGUAUUUAGUUA", "pre-steady-state target cleavage rate": "0.296 ± 0.015"}, {"sequence": "UCCUGGAUGUGCUUGGAUAGUUUUUAGUUA", "pre-steady-state target cleavage rate": "0.00761 ± 0.0046"}, {"sequence": "UCCUGGAUGAGCUUGAAUAGUAUUUAGUUA", "pre-steady-state target cleavage rate": "0.216 ± 0.011"}, {"sequence": "UCCUGGAUGUGCUUCGUUAGUAUUUAGAAA", "pre-steady-state target cleavage rate": "< 0.0001"}, {"sequence": "UCCUGGUACUCCUUGCAUAGUAUUUACAAA", "pre-steady-state target cleavage rate": "0.0123 ± 0.006"}, {"sequence": "UCCUGCUACAGCUAGCAUAGUAAUUAGUUA", "pre-steady-state target cleavage rate": "0.284 ± 0.026"}, {"sequence": "UCCUGCUAGAGCUUGCAUAGUAUUUAGAAA", "pre-steady-state target cleavage rate": "0.205 ± 0.042"}, {"sequence": "UCCUGGAUGUCCUUGCAUAGUAUUUAGCUUA", "pre-steady-state target cleavage rate": "0.0698 ± 0.014"}, {"sequence": "UCCUGCUACAGCUUGCUAUGUAUUUAGAAA", "pre-steady-state target cleavage rate": "0.0133 ± 0.0063"}, {"sequence": "UCCUGGAUGUCGAUGCAUAGUAUUAUGUUA", "pre-steady-state target cleavage rate": "0.0412 ± 0.011"}, {"sequence": "UCCUCGUACAGCUUGCAUAGUAUUAAGUUA", "pre-steady-state target cleavage rate": "0.214 ± 0.022"}, {"sequence": "UCCUCCUAGAGGUUGCAUAGUAUUUAGUUA", "pre-steady-state target cleavage rate": "0.205 ± 0.011"}, {"sequence": "UCCUGGAACAGCUUGCAUUAGUAUUUAGUUA", "pre-steady-state target cleavage rate": "0.0128 ± 0.0055"}, {"sequence": "UCCUGGAUCAGCUUCCAAAGUAUUUAGUUA", "pre-steady-state target cleavage rate": "0.0704 ± 0.0082"}, {"sequence": "UCCUGGAUGAGCUUCGCAUAGUAUUUAGUUA", "pre-steady-state target cleavage rate": "0.258 ± 0.02"}, {"sequence": "UCCUGGAUGUCGUUGCAUAGUAUUUUCUUA", "pre-steady-state target cleavage rate": "0.00558 ± 0.0035"}, {"sequence": "UCCUGGAUGAGCUUGCAAAGUAUUAAGUUA", "pre-steady-state target cleavage rate": "0.0742 ± 0.012"}, {"sequence": "UCCUGGAACAGCAAGCAUAGUAUUUACAAA", "pre-steady-state target cleavage rate": "0.148 ± 0.034"}, {"sequence": "UCCUGGAUCAGCUUGCAAUGUAUUUAGAAA", "pre-steady-state target cleavage rate": "0.0496 ± 0.013"}, {"sequence": "UCCUGGAUCAGCAAGCAUAGUAUUUAGUUA", "pre-steady-state target cleavage rate": "0.231 ± 0.021"}, {"sequence": "UCCUGGAUGUCCAACCAUAGUAUUUAGUUA", "pre-steady-state target cleavage rate": "0.00412 ± 0.004"}, {"sequence": "UCCUGCUACAGGAAGCAUAGUAUUUAGUAA", "pre-steady-state target cleavage rate": "0.254 ± 0.024"}, {"sequence": "UCCUGGUACAGGUUGCAUAGUAUUUAGAAA", "pre-steady-state target cleavage rate": "0.043 ± 0.013"}, {"sequence": "UCCUGGAACACUUGCAUAGUAUUUAGUUA", "pre-steady-state target cleavage rate": "0.194 ± 0.017"}, {"sequence": "UCCUGGAUGUCGAACGAUAGUAUUUUAGUUA", "pre-steady-state target cleavage rate": "< 0.0001"}, {"sequence": "UCCUGGAUGUCGAUGCAUAGUGUUUAGUUA", "pre-steady-state target cleavage rate": "0.0372 ± 0.0094"}]}, {"test_system": "MILI (PIWIL2) piRISC loaded with L1MC piRNA (26 nt)", "experiment": "pre-steady-state target cleavage rate (min^-1); guide: L1MC piRNA 5'p-UAACUAAAUACUAUGCAAGCUGUAGG; MIWI and MILI are mouse PIWI proteins and EfPiwi is from a freshwater sponge; tags in brackets are library labels; higher = faster piRNA-guided slicing of the target", "details": "auxiliary factor: none (no GTSF1)", "protocol": "as §1", "values": [{"sequence": "UCCUGGAUGUCCUUGCAUCGUAUUUAGUUA", "pre-steady-state target cleavage rate": "0.00482 ± 0.0021"}, {"sequence": "UCCUGCUACAGUUUGCAUAGUAUUUAGUUA", "pre-steady-state target cleavage rate": "0.0106 ± 0.0023"}, {"sequence": "UCCUGGAUGUGCUUGGAUAGUUUUUAGUUA", "pre-steady-state target cleavage rate": "0.00414 ± 0.0024"}, {"sequence": "UCCUGGAUGAGCUUGAAUAGUAUUUAGUUA", "pre-steady-state target cleavage rate": "0.00728 ± 0.0023"}, {"sequence": "UCCUGCUACAGCUAGCAUAGUAAUUAGUUA", "pre-steady-state target cleavage rate": "0.0047 ± 0.003"}, {"sequence": "UCCUCGUACAGCUUGCAUAGUAUUAAGUUA", "pre-steady-state target cleavage rate": "0.00547 ± 0.0019"}, {"sequence": "UCCUCCUAGAGGUUGCAUAGUAUUUAGUUA", "pre-steady-state target cleavage rate": "0.00716 ± 0.0022"}, {"sequence": "UCCUGGAUCAGCUUCCAAAGUAUUUAGUUA", "pre-steady-state target cleavage rate": "0.00341 ± 0.0024"}, {"sequence": "UCCUGGAUGAGCUUCGCAUAGUAUUUAGUUA", "pre-steady-state target cleavage rate": "0.00539 ± 0.0022"}, {"sequence": "UCCUGGAUGAGCUUGCAAAGUAUUAAGUUA", "pre-steady-state target cleavage rate": "0.00449 ± 0.0026"}, {"sequence": "UCCUGGAUCAGCAAGCAUAGUAUUUAGUUA", "pre-steady-state target cleavage rate": "0.00449 ± 0.0021"}, {"sequence": "UCCUGCUACAGGAAGCAUAGUAUUUAGUAA", "pre-steady-state target cleavage rate": "0.00762 ± 0.0022"}, {"sequence": "UCCUGGAACACUUGCAUAGUAUUUAGUUA", "pre-steady-state target cleavage rate": "0.00651 ± 0.0021"}, {"sequence": "UCCUGGAUGUCGAUGCAUAGUGUUUAGUUA", "pre-steady-state target cleavage rate": "0.0049 ± 0.0026"}]}]}
